Data reported in PubChem BioAssay AID1159580 (chemical genetic matrix, 2015).
Values joined by “and” are separate entries in the source; they are usually repeats but may differ in a detail not shown here. Equal entries are not always repeated. The campaign covered roughly 5,500 compounds. About 2,000 (36%) were called active. Not shown: some 18% with an inconclusive outcome. Rule as the data show it: active = normalized growth mostly below about 0.91 (no sharp cut-off); inconclusive = no clear call, values can overlap the other calls; inactive = mostly above about 0.92. Some of the results follow.

Assay: chemical genetic growth profiling, strain panel (AID 1159580);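 also: tested at 20 µM; growth read once vehicle control cultures reached saturation at 30 °C; 1 = growth at the plate median or of vehicle wells; lower values mean less growth of the strain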
Settings: growth OD

Measured: normalized growth

Cn1c(=O)c2[nH]cnc2n(C)c1=O
inactive: S. cerevisiae deletion strains, locus YJR066W, strain TOR1, stronger effect = lower value 0.959 | S. cerevisiae deletion strains, locus YKL009W, strain mrt4, stronger effect = lower value 0.98 | S. cerevisiae deletion strains, locus YKL068W, stronger effect = lower value 0.992 | S. cerevisiae deletion strains, locus YKL085W, strain MDH1 (second series), stronger effect = lower value 0.982 | S. cerevisiae deletion strains, locus YKL085W, strain MDH1, stronger effect = lower value 0.982 | S. cerevisiae deletion strains, locus YKL160W, strain elf1, stronger effect = lower value 1.04 | S. cerevisiae deletion strains, locus YKL190W, strain CNB1, stronger effect = lower value 0.996 | S. cerevisiae deletion strains, locus YKR001C, strain vps1, stronger effect = lower value 0.971 | S. cerevisiae deletion strains, locus YKR026C, strain gcn3, stronger effect = lower value 1.01 | S. cerevisiae deletion strains, locus YKR091W, strain srl3, stronger effect = lower value 1.02 | S. cerevisiae deletion strains, locus YLL001W, strain dnm1, stronger effect = lower value 1.01 | S. cerevisiae deletion strains, locus YLL026W, stronger effect = lower value 1.02 | S. cerevisiae deletion strains, locus YLL041C, strain sdh2, stronger effect = lower value 1.01 | S. cerevisiae deletion strains, locus YLR027C, strain aat2, stronger effect = lower value 1.02 | S. cerevisiae deletion strains, locus YLR039C, strain RIC1, stronger effect = lower value 0.982 | S. cerevisiae deletion strains, locus YLR058C, strain SHM2, stronger effect = lower value 0.988 | S. cerevisiae deletion strains, locus YLR102C, strain apc9, stronger effect = lower value 0.977 | S. cerevisiae deletion strains, locus YLR113W, strain HOG1, stronger effect = lower value 0.99 | S. cerevisiae deletion strains, locus YLR221C, strain rsa3, stronger effect = lower value 1.02 | S. cerevisiae deletion strains, locus YLR258W, strain gsy2, stronger effect = lower value 1.02 | S. cerevisiae deletion strains, locus YLR262C, strain YPT6 (second series), stronger effect = lower value 1 | S. cerevisiae deletion strains, locus YLR262C, strain YPT6, stronger effect = lower value 0.993 | S. cerevisiae deletion strains, locus YLR268W, strain sec22, stronger effect = lower value 0.941 | S. cerevisiae deletion strains, locus YLR320W, strain mms22, stronger effect = lower value 1.01 | S. cerevisiae deletion strains, locus YLR330W, strain CHS5, stronger effect = lower value 0.992 | S. cerevisiae deletion strains, locus YLR342W, strain FKS1 (second series), stronger effect = lower value 0.99 | S. cerevisiae deletion strains, locus YLR342W, strain FKS1, stronger effect = lower value 1.02 | S. cerevisiae deletion strains, locus YLR357W, strain rsc2, stronger effect = lower value 1.01 | S. cerevisiae deletion strains, locus YLR370C, strain arc18, stronger effect = lower value 1.03 | S. cerevisiae deletion strains, locus YLR371W, strain rom2, stronger effect = lower value 0.968 | S. cerevisiae deletion strains, locus YLR384C, strain iki3, stronger effect = lower value 1.01 | S. cerevisiae deletion strains, locus YLR418C, strain cdc73, stronger effect = lower value 0.971 | S. cerevisiae deletion strains, locus YML016C, strain PPZ1, stronger effect = lower value 0.989 | S. cerevisiae deletion strains, locus YML032C, strain rad52, stronger effect = lower value 0.971 | S. cerevisiae deletion strains, locus YML120C, strain ndi1, stronger effect = lower value 1.02 | S. cerevisiae deletion strains, locus YML124C, strain tub3, stronger effect = lower value 0.969 | S. cerevisiae deletion strains, locus YMR058W, strain fet3, stronger effect = lower value 1.02 | S. cerevisiae deletion strains, locus YMR078C, strain ctf18, stronger effect = lower value 0.975 | S. cerevisiae deletion strains, locus YMR125W, strain sto1, stronger effect = lower value 1.01 | S. cerevisiae deletion strains, locus YMR129W, stronger effect = lower value 1.01 | S. cerevisiae deletion strains, locus YMR205C, strain PFK2, stronger effect = lower value 1.04 | S. cerevisiae deletion strains, locus YMR223W, strain ubp8, stronger effect = lower value 0.984 | S. cerevisiae deletion strains, locus YMR231W, strain pep5, stronger effect = lower value 1.02 | S. cerevisiae deletion strains, locus YMR263W, strain SAP30, stronger effect = lower value 0.996 | S. cerevisiae deletion strains, locus YMR307W, strain GAS1, stronger effect = lower value 0.992 | S. cerevisiae deletion strains, locus YNL067W, strain RPL9B, stronger effect = lower value 0.993 | S. cerevisiae deletion strains, locus YNL071W, strain lat1, stronger effect = lower value 1.03 | S. cerevisiae deletion strains, locus YNL128W, strain TEP1, stronger effect = lower value 0.985 | S. cerevisiae deletion strains, locus YNL153C, strain GIM3, stronger effect = lower value 0.988 | S. cerevisiae deletion strains, locus YNL175C, strain NOP13, stronger effect = lower value 0.995 | S. cerevisiae deletion strains, locus YNL183C, strain NPR1, stronger effect = lower value 0.955 | S. cerevisiae deletion strains, locus YNL197C, strain WHI3, stronger effect = lower value 1 | S. cerevisiae deletion strains, locus YNL209W, strain ssb2, stronger effect = lower value 1.02 | S. cerevisiae deletion strains, locus YNL224C, strain SQS1, stronger effect = lower value 0.99 | S. cerevisiae deletion strains, locus YNL233W, strain BNI4, stronger effect = lower value 0.993 | S. cerevisiae deletion strains, locus YNL248C, strain rpa49, stronger effect = lower value 1.05 | S. cerevisiae deletion strains, locus YNL250W, strain rad50, stronger effect = lower value 0.979 | S. cerevisiae deletion strains, locus YNL271C, strain bni1, stronger effect = lower value 0.967 | S. cerevisiae deletion strains, locus YNL298W, strain CLA4, stronger effect = lower value 0.965 | S. cerevisiae deletion strains, locus YNL307C, strain MCK1, stronger effect = lower value 0.971 | S. cerevisiae deletion strains, locus YNL322C, strain KRE1 (second series), stronger effect = lower value 1.01 | S. cerevisiae deletion strains, locus YNR049C, strain mso1, stronger effect = lower value 1.02 | S. cerevisiae deletion strains, locus YNR052C, strain pop2, stronger effect = lower value 0.971 | S. cerevisiae deletion strains, locus YOL006C, strain TOP1, stronger effect = lower value 1.01 | S. cerevisiae deletion strains, locus YOL012C, strain htz1 0.812 | S. cerevisiae deletion strains, locus YOL147C, strain pex11, stronger effect = lower value 0.973 | S. cerevisiae deletion strains, locus YOR001W, strain rrp6, stronger effect = lower value 0.994 | S. cerevisiae deletion strains, locus YOR061W, strain CKA2, stronger effect = lower value 0.988 | S. cerevisiae deletion strains, locus YOR069W, strain VPS5, stronger effect = lower value 0.982 | S. cerevisiae deletion strains, locus YOR070C, strain gyp1, stronger effect = lower value 1.04 | S. cerevisiae deletion strains, locus YOR080W, strain dia2, stronger effect = lower value 1 | S. cerevisiae deletion strains, locus YOR083W, strain WHI5 (second series), stronger effect = lower value 1.01 | S. cerevisiae deletion strains, locus YOR083W, strain WHI5, stronger effect = lower value 1.03 | S. cerevisiae deletion strains, locus YOR106W, strain vam3, stronger effect = lower value 1.05 | S. cerevisiae deletion strains, locus YOR136W, strain idh2, stronger effect = lower value 0.986 | S. cerevisiae deletion strains, locus YOR144C, strain elg1, stronger effect = lower value 0.981 | S. cerevisiae deletion strains, locus YOR184W, strain ser1, stronger effect = lower value 0.97 | S. cerevisiae deletion strains, locus YOR231W, strain MKK1, stronger effect = lower value 0.979 | S. cerevisiae deletion strains, locus YOR265W, strain rbl2, stronger effect = lower value 1.01 | S. cerevisiae deletion strains, locus YOR270C, strain vph1, stronger effect = lower value 1.05 | S. cerevisiae deletion strains, locus YOR290C, strain snf2, stronger effect = lower value 1.05 | S. cerevisiae deletion strains, locus YOR316C, strain cot1, stronger effect = lower value 0.969 | S. cerevisiae deletion strains, locus YPL051W, strain arl3, stronger effect = lower value 1.04 | S. cerevisiae deletion strains, locus YPL078C, strain atp4, stronger effect = lower value 1.04 | S. cerevisiae deletion strains, locus YPL106C, strain sse1, stronger effect = lower value 1.05 | S. cerevisiae deletion strains, locus YPL240C, strain hsp82, stronger effect = lower value 1.02 | S. cerevisiae deletion strains, locus YPL241C, strain CIN2, stronger effect = lower value 0.992 and 1 | S. cerevisiae deletion strains, locus YPL256C, strain CLN2, stronger effect = lower value 0.97 | S. cerevisiae deletion strains, locus YPR119W, strain clb2, stronger effect = lower value 0.986 | S. cerevisiae deletion strains, locus YPR141C, strain kar3, stronger effect = lower value 0.961 | S. cerevisiae deletion strains, locus YPR163C, strain tif3, stronger effect = lower value 0.965 | S. cerevisiae deletion strains, locus YPR167C, strain met16, stronger effect = lower value 0.977 | S. cerevisiae deletion strains, strain wtn01, stronger effect = lower value 0.953 | S. cerevisiae strains, strain wild type, stronger effect = lower value 1
